The values below come from publication PMC4336329 (PLoS ONE, 2015).

About 14,000 (4.5%) of roughly 310,000 compounds showed an effect of 50% or more. Effects have a minus sign here. The list comes from a sample in which strong results are over-represented; it also holds similar structures and randomly drawn compounds.
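Also: peak tail current of the secondary pulse compared with the same well before compound.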

Chain of human ether-à-go-go-related gene (hERG) potassium channel (Q12809 whole entry, looked up): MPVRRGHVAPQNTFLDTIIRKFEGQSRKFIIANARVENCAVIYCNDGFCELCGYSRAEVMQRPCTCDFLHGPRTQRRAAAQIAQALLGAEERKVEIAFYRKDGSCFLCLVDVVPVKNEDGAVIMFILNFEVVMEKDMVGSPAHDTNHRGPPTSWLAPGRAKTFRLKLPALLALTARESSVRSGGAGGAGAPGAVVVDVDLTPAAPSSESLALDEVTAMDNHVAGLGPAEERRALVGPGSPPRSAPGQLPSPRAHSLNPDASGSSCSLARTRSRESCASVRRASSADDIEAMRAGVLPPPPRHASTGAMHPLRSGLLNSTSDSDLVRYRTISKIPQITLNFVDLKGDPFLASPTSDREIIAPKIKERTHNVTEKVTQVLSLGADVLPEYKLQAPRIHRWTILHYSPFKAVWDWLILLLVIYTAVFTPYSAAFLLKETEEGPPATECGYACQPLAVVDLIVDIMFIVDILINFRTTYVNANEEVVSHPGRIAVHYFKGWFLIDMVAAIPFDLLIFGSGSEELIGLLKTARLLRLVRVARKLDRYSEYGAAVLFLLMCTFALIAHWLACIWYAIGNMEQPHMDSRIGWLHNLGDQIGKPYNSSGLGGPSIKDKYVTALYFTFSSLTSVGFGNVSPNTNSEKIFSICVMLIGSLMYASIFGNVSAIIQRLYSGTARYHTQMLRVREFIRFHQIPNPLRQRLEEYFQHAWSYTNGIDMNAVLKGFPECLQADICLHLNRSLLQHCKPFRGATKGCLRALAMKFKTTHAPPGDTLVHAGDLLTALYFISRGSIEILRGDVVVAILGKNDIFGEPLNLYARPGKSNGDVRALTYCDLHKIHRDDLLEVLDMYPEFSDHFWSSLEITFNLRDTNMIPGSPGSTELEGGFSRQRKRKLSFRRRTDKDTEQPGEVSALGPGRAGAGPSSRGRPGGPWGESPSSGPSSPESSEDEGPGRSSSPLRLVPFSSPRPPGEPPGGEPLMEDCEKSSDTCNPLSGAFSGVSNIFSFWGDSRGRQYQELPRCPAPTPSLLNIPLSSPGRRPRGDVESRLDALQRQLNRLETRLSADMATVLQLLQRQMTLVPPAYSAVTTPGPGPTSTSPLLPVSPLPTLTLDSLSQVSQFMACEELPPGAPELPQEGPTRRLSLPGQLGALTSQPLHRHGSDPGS

This assay addresses human ether-à-go-go-related gene (hERG) potassium channel (human, UniProt Q12809). Kind of assay: primary screen, population patch clamp on CHO cells stably expressing hERG; higher = less effect of the substance.
As for `CN1CCN(C(=O)c2cnn(-c3ccccc3)c2NC(=O)c2ccccc2)CC1`, the “hERG current change (%, negative = inhibition) at 10uM” value is on record as -17.8%. Under `N#C/C(=C\c1cccnc1)C(=O)Nc1ccccc1` stands 4.04%. Under `Cn1c(=O)[nH]c(=O)c2c1nc(Br)n2CC(O)COc1ccccc1` (stereo not drawn) stands -0.394%.

Regarding `CSCCC(NS(=O)(=O)c1ccccc1)C(=O)OCc1cc(=O)oc2cc(O)ccc12` (stereo not drawn), the “hERG current change (%, negative = inhibition) at 10uM” value is reported as -57.3%. The value for `CC(SCc1ccccc1)C(=O)NC1CCCC1` (stereo not drawn) was 3.27%.

On to `CCOCCn1c(N2CCCC2)nc2c1c(=O)[nH]c(=O)n2C`, for which the “hERG current change (%, negative = inhibition) at 10uM” value is listed as 15.1%. With `O=C(CSc1nnc(SCc2ccc(Cl)cc2)s1)c1ccc2c(c1)OCO2`, the “hERG current change (%, negative = inhibition) at 10uM” value turned out to be 9.81%. Under `O=C(NC1CS(=O)(=O)CC1NCc1ccco1)c1ccccc1` (stereo not drawn) stands 2.09%. Under `OCCC1CN(Cc2cccn2-c2cccnc2)CCN1CCc1ccccc1` (stereo not drawn) stands -65.2%; under `COc1ccc(Cl)cc1S(=O)(=O)N(C)CC(=O)NCc1ccccn1`, 17.8%; under `Cc1nc2c(-c3ccc(F)cc3)c(C)nn2c(C)c1CCC(=O)NC(C)CCc1ccco1` (stereo not drawn), -68.8%. Under `CNC(=O)Nc1cc(C(F)(F)F)cc(C(F)(F)F)c1` stands 14.3%; under `Cn1c(NCc2ccco2)nc2ccccc21`, -10.2%.

Turning to `O=C(CSc1n[nH]c(-c2ccncc2)n1)Nc1ccc(Br)cc1`, the “hERG current change (%, negative = inhibition) at 10uM” value was -2.1%. Under `CCn1c(COc2ccc(=O)n(-c3ccccc3)n2)nnc1SC` stands 2.39%; under `CC(=O)c1ccc(N2Cc3ccccc3C2=NC(=O)c2cccs2)cc1`, -20.6%; under `CCOc1ccccc1NC(=O)C(NCC1CCCCC1)c1ccccc1` (stereo not drawn), 16.9%.

In the case of `O=C(CCN1CCN(Cc2ccccc2)CC1)NNC(=O)Cc1ccc(Cl)c(Cl)c1`, the “hERG current change (%, negative = inhibition) at 10uM” value is listed as -74.7%. Under `Cc1cccc(CN2CCC(n3nccc3NC(=O)CCCc3ccccc3)CC2)n1` stands -20.2%; under `CCc1ccc(-c2cc(C)no2)cc1S(=O)(=O)N1CCCN(Cc2ccc(F)cc2)C1`, 5.62%; under `CCCCNC(=O)CNC(=S)N(CCCN1CCOCC1)Cc1cccs1`, -27.4%.

With `O=C(CSc1nc2ccccc2s1)N/N=C/c1ccccc1C(=O)O`, the “hERG current change (%, negative = inhibition) at 10uM” value is 30.5%.

In the case of `O=C(Nc1ccc(S(=O)(=O)N2CCN(c3ccccc3)CC2)cc1)c1cccs1`, the “hERG current change (%, negative = inhibition) at 10uM” value was 8.53%. The value for `CCCOc1ccc(C(=O)Nc2ccc3c(c2)OCO3)cc1` was 16.1%.
